According to the supplement of paper PMC11732987, “Enantioselective OTUD7B fragment discovery through chemoproteomics screening and high-throughput optimisation” (Communications Chemistry, 2025):

Assays:
Assay in all cases: log2 ratio of Biotin-Ahx-Ub-VS probe labelling (fragment/DMSO); higher = less target engagement (more negative = stronger competition), active = hit call of the paper (q ≤ 0.05, log2 ratio ≤ -1)
Details in all cases: compound concentration: 200 uM; treatment time: 3 h
USP34 = USP34 (UniProt Q70CQ2)
USP34, sequence (Q70CQ2 whole entry, the tested form may be a part): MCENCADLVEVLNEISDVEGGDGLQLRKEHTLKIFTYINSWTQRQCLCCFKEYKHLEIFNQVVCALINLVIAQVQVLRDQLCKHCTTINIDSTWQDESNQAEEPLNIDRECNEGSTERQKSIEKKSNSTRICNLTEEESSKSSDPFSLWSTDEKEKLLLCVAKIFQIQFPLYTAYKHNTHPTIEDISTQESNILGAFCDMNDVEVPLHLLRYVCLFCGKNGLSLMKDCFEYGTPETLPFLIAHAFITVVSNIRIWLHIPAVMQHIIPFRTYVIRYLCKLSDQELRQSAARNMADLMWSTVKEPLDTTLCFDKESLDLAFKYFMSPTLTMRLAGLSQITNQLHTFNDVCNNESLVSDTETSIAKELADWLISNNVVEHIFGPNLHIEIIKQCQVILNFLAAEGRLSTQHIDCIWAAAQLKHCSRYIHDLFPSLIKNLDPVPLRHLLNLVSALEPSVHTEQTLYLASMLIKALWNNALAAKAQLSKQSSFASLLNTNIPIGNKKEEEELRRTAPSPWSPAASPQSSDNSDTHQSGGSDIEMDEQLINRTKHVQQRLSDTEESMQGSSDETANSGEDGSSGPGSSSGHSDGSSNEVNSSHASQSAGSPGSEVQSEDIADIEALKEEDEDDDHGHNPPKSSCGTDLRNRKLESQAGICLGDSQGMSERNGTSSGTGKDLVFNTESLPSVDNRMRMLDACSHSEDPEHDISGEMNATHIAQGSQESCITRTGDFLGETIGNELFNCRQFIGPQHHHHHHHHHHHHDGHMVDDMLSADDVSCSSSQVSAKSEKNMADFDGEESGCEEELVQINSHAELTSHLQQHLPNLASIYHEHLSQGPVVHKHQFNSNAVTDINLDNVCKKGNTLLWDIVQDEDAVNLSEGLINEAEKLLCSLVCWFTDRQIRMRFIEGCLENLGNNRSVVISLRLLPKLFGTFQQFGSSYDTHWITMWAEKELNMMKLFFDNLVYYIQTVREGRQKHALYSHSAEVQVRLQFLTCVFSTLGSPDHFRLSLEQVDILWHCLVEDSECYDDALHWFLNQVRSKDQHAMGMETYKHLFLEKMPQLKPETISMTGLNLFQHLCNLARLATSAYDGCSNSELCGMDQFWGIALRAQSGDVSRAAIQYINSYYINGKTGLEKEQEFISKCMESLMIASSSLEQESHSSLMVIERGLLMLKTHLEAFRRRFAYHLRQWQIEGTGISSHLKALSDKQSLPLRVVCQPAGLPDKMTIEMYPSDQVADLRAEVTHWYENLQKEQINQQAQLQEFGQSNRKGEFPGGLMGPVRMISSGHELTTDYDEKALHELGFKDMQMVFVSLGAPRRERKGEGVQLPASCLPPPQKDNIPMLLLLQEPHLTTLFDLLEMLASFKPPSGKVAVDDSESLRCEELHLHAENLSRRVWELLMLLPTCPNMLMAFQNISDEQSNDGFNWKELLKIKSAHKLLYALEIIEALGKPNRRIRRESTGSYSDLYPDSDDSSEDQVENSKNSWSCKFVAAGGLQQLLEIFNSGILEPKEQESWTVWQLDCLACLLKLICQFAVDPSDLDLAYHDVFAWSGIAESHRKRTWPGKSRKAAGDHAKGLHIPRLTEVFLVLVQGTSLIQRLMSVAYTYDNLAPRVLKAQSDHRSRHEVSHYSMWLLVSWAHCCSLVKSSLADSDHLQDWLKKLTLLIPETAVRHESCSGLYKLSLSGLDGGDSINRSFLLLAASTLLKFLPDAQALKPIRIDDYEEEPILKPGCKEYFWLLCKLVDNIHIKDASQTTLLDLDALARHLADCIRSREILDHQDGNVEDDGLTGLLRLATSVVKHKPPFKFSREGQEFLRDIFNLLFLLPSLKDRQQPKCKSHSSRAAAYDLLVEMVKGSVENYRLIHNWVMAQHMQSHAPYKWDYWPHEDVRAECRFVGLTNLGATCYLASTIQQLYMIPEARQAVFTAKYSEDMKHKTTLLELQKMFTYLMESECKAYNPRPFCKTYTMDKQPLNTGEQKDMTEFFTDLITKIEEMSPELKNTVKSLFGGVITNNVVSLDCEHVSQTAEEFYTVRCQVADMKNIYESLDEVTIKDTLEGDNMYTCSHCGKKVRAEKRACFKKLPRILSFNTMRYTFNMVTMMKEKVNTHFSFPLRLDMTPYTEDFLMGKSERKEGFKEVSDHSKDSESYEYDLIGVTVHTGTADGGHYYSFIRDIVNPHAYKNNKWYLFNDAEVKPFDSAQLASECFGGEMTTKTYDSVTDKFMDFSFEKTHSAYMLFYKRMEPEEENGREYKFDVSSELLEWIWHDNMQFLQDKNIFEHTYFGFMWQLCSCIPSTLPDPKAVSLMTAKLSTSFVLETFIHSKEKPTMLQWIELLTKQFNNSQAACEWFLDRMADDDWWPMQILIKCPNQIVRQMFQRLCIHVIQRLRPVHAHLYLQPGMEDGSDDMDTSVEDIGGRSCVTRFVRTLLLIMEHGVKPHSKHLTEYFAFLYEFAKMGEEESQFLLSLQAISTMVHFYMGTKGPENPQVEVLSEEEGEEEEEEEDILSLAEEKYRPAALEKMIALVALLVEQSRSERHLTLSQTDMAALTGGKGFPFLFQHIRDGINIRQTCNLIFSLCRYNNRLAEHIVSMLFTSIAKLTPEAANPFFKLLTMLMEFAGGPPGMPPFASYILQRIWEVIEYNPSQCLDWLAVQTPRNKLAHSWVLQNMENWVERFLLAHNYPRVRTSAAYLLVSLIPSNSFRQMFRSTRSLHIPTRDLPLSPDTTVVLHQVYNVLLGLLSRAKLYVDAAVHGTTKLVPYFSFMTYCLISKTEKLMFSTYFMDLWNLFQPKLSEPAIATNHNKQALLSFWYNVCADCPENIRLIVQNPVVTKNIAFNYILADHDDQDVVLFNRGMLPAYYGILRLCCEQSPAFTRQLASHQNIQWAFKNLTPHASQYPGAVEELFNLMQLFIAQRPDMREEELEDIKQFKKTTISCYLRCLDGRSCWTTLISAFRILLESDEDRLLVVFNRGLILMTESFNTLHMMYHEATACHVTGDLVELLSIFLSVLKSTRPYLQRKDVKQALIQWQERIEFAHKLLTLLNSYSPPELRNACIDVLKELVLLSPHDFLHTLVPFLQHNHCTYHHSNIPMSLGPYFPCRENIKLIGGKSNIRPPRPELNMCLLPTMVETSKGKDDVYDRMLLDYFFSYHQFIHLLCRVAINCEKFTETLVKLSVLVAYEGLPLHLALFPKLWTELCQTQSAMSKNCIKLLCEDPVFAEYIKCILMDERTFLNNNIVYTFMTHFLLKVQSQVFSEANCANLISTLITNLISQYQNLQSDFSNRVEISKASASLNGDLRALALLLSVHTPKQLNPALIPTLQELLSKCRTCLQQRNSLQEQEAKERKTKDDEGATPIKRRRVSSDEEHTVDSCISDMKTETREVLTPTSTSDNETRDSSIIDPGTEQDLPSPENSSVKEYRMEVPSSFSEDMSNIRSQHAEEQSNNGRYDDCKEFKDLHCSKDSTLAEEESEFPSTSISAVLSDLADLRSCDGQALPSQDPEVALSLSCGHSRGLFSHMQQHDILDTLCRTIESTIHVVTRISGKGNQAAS
Procedure, shortened: (§1)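 HEK293T lysate (495 µg per sample, in Tris/CHAPS/IGEPAL buffer with protease inhibitors) was exposed in triplicate for 3 h to fragment at 200 µM or to vehicle, then to Biotin-Ahx-Ub-VS at 0.5 µM final for 1 h. Labelled DUBs were enriched on NeutrAvidin, digested with LysC and trypsin, and analysed by diaPASEF LC-MS/MS. Spectronaut label-free quantities were normalised to the global median, and values are average log2 ratios of fragment over vehicle from an unpaired t-test. Only proteins with ≥2 unique peptides were used.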

USP36 = molecular target: T1, USP36 (UniProt Q9P275)
T1 sequence (whole entry): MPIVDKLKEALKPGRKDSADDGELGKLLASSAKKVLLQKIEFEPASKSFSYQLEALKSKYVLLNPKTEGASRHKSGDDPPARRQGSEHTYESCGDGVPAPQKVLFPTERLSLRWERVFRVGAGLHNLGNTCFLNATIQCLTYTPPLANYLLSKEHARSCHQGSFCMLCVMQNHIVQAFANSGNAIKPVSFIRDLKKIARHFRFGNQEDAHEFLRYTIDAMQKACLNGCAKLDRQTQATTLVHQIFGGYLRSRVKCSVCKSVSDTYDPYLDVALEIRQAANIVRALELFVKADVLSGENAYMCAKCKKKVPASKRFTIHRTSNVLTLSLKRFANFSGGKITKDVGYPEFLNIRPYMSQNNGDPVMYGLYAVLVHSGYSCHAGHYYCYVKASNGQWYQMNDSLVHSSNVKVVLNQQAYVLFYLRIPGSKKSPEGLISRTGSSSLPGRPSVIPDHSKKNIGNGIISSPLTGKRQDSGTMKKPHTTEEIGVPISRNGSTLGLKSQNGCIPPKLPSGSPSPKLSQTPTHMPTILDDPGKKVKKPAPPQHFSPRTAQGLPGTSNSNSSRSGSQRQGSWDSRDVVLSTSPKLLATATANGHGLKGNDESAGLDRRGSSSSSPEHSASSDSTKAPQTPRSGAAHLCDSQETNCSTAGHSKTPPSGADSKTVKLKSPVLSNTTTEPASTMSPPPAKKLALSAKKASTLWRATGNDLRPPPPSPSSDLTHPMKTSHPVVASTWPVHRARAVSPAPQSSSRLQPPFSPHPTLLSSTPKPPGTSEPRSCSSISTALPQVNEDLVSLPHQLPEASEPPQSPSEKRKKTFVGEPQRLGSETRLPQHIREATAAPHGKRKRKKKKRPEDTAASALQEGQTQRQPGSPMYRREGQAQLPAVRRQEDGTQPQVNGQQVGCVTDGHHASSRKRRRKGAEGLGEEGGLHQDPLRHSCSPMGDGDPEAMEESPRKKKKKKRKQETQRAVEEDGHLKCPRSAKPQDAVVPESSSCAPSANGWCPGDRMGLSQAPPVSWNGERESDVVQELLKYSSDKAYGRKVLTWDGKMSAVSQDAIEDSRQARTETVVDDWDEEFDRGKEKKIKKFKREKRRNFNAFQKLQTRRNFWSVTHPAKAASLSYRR
Procedure, shortened: as §1

USP38 = molecular target: T2, USP38 (UniProt Q8NB14)
T2 sequence (whole entry): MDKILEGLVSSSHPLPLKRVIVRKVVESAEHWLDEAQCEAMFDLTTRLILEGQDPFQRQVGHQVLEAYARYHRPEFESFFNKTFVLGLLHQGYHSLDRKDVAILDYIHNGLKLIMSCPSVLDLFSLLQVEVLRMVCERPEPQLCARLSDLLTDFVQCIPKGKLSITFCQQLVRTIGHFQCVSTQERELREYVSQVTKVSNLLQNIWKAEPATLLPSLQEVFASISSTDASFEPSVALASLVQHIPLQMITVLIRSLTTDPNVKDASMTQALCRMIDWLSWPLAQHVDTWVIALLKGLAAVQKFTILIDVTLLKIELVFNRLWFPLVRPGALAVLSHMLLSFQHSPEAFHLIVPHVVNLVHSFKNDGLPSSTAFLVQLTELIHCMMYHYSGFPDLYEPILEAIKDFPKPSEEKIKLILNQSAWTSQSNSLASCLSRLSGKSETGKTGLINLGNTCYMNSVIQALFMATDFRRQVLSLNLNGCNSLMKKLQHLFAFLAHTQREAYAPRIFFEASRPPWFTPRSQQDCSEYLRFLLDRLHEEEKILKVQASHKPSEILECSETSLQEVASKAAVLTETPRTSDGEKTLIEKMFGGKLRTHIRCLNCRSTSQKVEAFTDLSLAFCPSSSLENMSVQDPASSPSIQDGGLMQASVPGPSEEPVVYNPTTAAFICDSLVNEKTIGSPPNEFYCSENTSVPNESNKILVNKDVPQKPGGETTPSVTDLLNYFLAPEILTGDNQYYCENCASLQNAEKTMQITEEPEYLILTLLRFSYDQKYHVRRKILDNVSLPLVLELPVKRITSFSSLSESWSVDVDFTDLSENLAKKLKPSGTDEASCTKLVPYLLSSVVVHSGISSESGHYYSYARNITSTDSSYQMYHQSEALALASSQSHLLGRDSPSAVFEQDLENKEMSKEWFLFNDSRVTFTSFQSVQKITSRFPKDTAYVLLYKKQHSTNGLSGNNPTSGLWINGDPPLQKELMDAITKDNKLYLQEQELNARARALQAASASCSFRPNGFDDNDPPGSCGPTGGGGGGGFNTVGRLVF
Procedure, shortened: as §1

USP39 = molecular target: T3, USP39 (UniProt Q53GS9)
T3 sequence (whole entry): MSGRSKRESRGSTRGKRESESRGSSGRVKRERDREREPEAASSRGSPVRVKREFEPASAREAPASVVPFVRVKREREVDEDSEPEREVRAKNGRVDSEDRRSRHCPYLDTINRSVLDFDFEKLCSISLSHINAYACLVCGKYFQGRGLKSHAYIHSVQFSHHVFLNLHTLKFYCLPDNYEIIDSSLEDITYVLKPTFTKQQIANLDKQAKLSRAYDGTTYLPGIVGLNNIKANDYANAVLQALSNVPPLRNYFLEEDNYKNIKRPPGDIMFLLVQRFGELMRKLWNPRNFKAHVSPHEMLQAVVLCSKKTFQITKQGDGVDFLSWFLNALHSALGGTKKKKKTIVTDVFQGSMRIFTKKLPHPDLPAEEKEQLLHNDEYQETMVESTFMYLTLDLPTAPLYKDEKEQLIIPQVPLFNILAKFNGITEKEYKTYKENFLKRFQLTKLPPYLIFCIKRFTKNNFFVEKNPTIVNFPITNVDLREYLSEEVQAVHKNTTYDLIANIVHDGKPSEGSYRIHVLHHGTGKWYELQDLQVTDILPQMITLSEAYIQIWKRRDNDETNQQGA
Procedure, shortened: as §1

USP4 = molecular target: T4, USP4 (UniProt Q13107)
T4 sequence (whole entry): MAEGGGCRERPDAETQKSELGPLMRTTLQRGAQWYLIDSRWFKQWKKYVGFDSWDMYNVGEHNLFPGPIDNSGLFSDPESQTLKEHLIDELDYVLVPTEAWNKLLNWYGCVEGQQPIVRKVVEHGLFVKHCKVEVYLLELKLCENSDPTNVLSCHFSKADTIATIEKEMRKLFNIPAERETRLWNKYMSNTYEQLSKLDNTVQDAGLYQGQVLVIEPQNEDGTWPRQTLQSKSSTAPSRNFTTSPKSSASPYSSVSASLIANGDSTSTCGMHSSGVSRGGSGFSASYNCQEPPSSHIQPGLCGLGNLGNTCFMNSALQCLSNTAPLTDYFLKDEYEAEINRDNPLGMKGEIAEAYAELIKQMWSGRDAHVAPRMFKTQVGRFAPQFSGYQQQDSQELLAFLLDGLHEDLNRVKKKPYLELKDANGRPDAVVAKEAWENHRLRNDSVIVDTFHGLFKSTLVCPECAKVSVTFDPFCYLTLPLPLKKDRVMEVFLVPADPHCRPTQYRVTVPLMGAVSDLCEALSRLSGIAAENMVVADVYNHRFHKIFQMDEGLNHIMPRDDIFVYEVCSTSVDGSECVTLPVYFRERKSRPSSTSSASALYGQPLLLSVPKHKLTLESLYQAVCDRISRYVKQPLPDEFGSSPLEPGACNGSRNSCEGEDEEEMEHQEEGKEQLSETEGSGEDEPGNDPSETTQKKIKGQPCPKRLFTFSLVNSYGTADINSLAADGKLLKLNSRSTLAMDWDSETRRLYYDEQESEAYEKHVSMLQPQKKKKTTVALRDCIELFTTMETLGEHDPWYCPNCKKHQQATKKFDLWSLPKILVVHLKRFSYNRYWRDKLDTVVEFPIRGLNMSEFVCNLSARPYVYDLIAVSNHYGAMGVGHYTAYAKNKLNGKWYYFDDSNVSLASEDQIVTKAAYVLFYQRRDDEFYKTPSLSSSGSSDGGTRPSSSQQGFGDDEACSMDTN
Procedure, shortened: as §1

Measured: log2 ratio of Biotin-Ahx-Ub-VS probe labelling

Cl.O=C(CCl)N1CCN(Cc2ccccc2)CC1
inactive: USP34 -0.191 | USP36 0.0546 | USP38 -0.0649 | USP39 0.144 | USP4 -0.121
